# Assay outcomes as filed in PubChem.
# Hits are enriched below; roughly 2.4% of the tested compounds scored in any of these assays.
# D2 PAM-1 – HTS Assay for Positive Allosteric Modulators of the Human D2 Dopamine Receptor: Primary Screen for Potentiators | D(2) dopamine receptor (Homo sapiens), P14416 | HEK293 T-REx D2, calcium flux, EC20 dopamine potentiation | potentiation, % at 10 µM | 340,000 compounds, 0.34% hits;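 active means potentiation over 3 SD above the plate norm, cut at about 30% in these data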
# Target sequence (P14416 whole entry, looked up): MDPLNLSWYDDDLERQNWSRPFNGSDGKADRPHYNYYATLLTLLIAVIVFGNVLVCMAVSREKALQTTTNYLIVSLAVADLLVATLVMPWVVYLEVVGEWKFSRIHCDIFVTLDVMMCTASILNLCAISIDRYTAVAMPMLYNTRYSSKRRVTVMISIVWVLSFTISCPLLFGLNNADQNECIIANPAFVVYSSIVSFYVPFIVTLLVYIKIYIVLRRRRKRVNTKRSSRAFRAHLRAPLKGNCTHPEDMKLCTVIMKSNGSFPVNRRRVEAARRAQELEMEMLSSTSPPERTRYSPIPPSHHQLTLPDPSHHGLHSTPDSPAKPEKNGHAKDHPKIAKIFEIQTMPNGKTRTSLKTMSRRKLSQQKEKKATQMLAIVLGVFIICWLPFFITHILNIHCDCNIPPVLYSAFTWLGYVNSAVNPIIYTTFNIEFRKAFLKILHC
#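 Potentiation of an EC20 dopamine calcium response measured kinetically over 180 s, after a preceding 180 s compound-only read flagging agonists. Cells: inducible Hek293 Trex D2 line, 4000/well, cultured overnight at 30 C before dye loading.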
# D2 ag-1 – HTS Assay for Allosteric Agonists of the Human D2 Dopamine Receptor: Primary Screen for Agonists; activation, % at 2 µM; D(2) dopamine receptor (Homo sapiens), P14416; AID 485358, 2010; HEK293 T-REx D2 cells, calcium flux agonist mode; 340,000 compounds, 0.53% hits;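 active means activation over 3 SD above normal in the single-dose calcium agonist read, cut at about 30% in these data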
#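 Calcium-flux readout, 1 cycle/sec over 180 s following compound pin transfer, in inducible HEK293 Trex D2 cells (force-coupled); dopamine controls included. Positive calcium responses during this window marked compounds as potential agonists.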
# D2 antagonist – HTS Assay for Allosteric Antagonists of the Human D2 Dopamine Receptor: Primary Screen for Antagonists; D(2) dopamine receptor (Homo sapiens), P14416; HEK293 TREx D2 cells, calcium flux, dopamine EC80; inhibition, % at 10 µM; 340,000 compounds, 2% hits; in the data active means inhibition above about 30%; inactive means below that, where a call was filed
#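 Dopamine at EC80 is the agonist stimulus; test compounds precede it by 180 s. Calcium flux read kinetically in a force-coupled, inducible HEK293 T-REx D2 cell line.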
# D2 ag-2 – Beta-Arrestin HTS for Positive Allosteric Modulators of the Human D2 Dopamine Receptor: Agonists; D(2) dopamine receptor (Homo sapiens), P14416; DiscoveRx PathHunter D2 beta-arrestin, luminescence, 90 min; 100% = 57 uM dopamine signal; activation, % (no concentration beside the values); 360,000 compounds, 0.084% hits; AID 624465, 2012; in the data active means activation above about 40%; inconclusive means between about 15% and that limit
#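 DiscoveRx PathHunter D2 beta-arrestin cells (2,100/well) attached overnight, then compound-stimulated 90 min at 37 C in HBSS/10 mM HEPES/0.1% Tween-20 buffer; beta-galactosidase complementation read by luminescence after 1 h at ambient temperature. Dopamine 57 uM final (EC100) as control.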
# D2 PAM-2 – Beta-Arrestin HTS for Positive Allosteric Modulators of the Human D2 Dopamine Receptor: Potentiators | AID 624464, 2012 | potentiation, % (concentration not given with the values) | 360,000 compounds, 0.23% hits | DiscoveRx D2 beta-arrestin cells, luminescence, 90 min; 100% = 57 uM dopamine signal; in the data active means potentiation above about 50%; inconclusive means mostly about 30% to 49%
#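 PathHunter beta-arrestin assay in DiscoveRx D2 cells. Compounds were added with an EC20 of dopamine (50 nM final) for 90 min at 37 deg C. Luminescence was read 1 h after detection reagent, with 57 uM dopamine as the EC100 control.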
# A number is an active result; - = inactive; ? = inconclusive; . = no result shown.
SMILES,D2 PAM-1,D2 ag-1,D2 antagonist,D2 ag-2,D2 PAM-2
CC1(C)CC(=O)C/C(=N\NC(=O)C2CC23CCC3)C1 (stereo unspecified),-,-,47,-,-
CC(C)(C)c1ccc2c(c1)OC(C(=O)N/N=C\c1ccccn1)CO2 (stereo unspecified),-,-,-,-,-
COc1ccc(OC)c(NC(=O)c2cccc(N3C(=O)C4C5C=CC(C6CC56)C4C3=O)c2)c1 (stereo unspecified),40,-,-,-,-
COC1CCCN(C(=O)c2ccc3oc(Cc4ccc(Cl)cc4)nc3c2)C1 (stereo unspecified),-,-,30.6,-,-
COc1ccccc1N1CCN(CCCNc2c(C)c(=O)n(C)c(=O)n2C)CC1,.,.,.,-,-
Cc1ccc(Cl)c(OCCCCN(C)Cc2ccccc2)c1,-,-,45.5,-,-
CCN(CC)CCCNC(=O)C(C)Sc1nc(-c2ccccc2)cc(C(F)(F)F)n1 (stereo unspecified),-,-,31,-,-
CN(C)c1ccc(C2CC(c3c(O)n(C4CCCCC4)c(=O)[nH]c3=O)=Nc3ccccc3S2)cc1 (stereo unspecified),-,-,.,.,.
Cc1c(CC(=O)N[C@@H](C)C(=O)O)c(=O)oc2cc3c(cc12)CCC(C)(C)O3,-,-,36.3,-,-
Cc1ccc2nc3ccc(N4CCCC4)nn3c(=O)c2c1,-,-,-,-,-
Cc1ccc(C(=O)NCc2ccccc2F)cc1S(=O)(=O)N1CCCC1,-,-,-,-,-
CC(C)CC(=O)Nc1ccccc1N1CCN(C(=O)c2ccccc2)CC1,-,-,-,-,62
O=C(Nc1cccc(S(=O)(=O)N2CCCCC2)c1)c1ccc(N2CCCC2=O)cc1,51.0,-,-,-,-
O=C(COc1ccccc1[N+](=O)[O-])N/N=C/c1ccc(O)cc1,-,-,-,-,72
COc1cc(CNCc2ccccc2)c(Br)cc1OC1CCCC1,-,-,50.9,-,-
Cc1cccc(N2CCN(C(=O)c3cc4c(=O)[nH]c5ccc(C)cc5c4s3)CC2C)c1 (stereo unspecified),-,.,.,.,.
CC(C)C[C@H]1CN=C(Nc2ccccc2)N1CCc1ccc(F)cc1,-,59.4,73.5,-,-
O=C(Nc1ccccc1)c1ccc(CN2CCc3ccccc3C2)cc1,.,-,54,-,-
COc1ccc(NC(=O)c2cc3c(s2)-c2c(C)cccc2OC3)cc1Cl,-,-,.,.,.
O=C1/C(=C/c2ccncc2)SC(=S)N1Nc1ccccc1,-,-,-,-,-
CSc1ncccc1C(=O)OCc1c(F)cccc1Cl,30.3,-,-,-,-
CCN(CC)CCCNc1oc(-c2ccc(OC)cc2)nc1C#N,-,-,.,.,.
COc1cc2c(cc1OC)C(COc1ccc(F)cc1)N(C(=O)c1cccc(F)c1)CC2 (stereo unspecified),-,-,.,.,.
Cc1ccc(S(=O)(=O)N(C)Cc2ccccc2)cc1C(=O)N1CCCCC1,-,-,-,-,-
Cc1ccc(CSc2nc(N)cc(=O)[nH]2)cc1,-,-,30,-,-
SMILES,D2 PAM-1,D2 ag-1,D2 antagonist,D2 ag-2,D2 PAM-2
COc1cccc(CNc2ncnc3c2nnn3C)c1,-,-,.,.,.
Cc1cccc([N+](=O)[O-])c1NC(=O)COC(=O)c1nc2nccc(C)n2n1,-,-,52.4,-,-
CCCCCCc1cc2cc(-c3nnc(-c4ccccc4OC)o3)c(=O)oc2cc1O,-,110,-,?,155
O=C(C1CCC(Cn2c(=O)c3sccc3n(Cc3ccc(F)cc3)c2=O)CC1)N1CCOCC1 (stereo unspecified),-,-,.,.,.
N/C(=N\OC(=O)c1ccc2ccccc2c1)c1ccccn1,-,-,-,?,-
Cc1ccc(-c2nc3cc(N)ccc3o2)cc1Br,-,-,-,-,-
CCNc1nc(CSc2ccccc2)nc2sc(C)c(C)c12,-,-,39.3,-,-
N#Cc1cnn(Cc2ccccc2)c1/N=C/N1CCOCC1,.,-,34.2,-,-
Cc1ccc(CN2CCCn3nc(C(=O)NCCc4ccc(Cl)cc4)cc3C2=O)cc1,.,-,.,.,.
O=C(NCc1cccnc1)c1ccc(COc2ccccc2Cl)cc1,-,-,-,-,-
Cc1ccc(CNC(=O)C2CCN(c3ncnc4c3nc3n4CCCCC3)CC2)cc1,-,-,.,.,.
O=C(Nc1ccc2nc3n(c(=O)c2c1)CCCCC3)C(=O)N1CCN(c2ccc(F)cc2)CC1,-,-,34.3,-,-
COC(=O)CCN1CCC(c2cc(-c3cccc(C(F)(F)F)c3)n[nH]2)CC1,-,-,-,-,-
COc1ccc(-c2cn3c(n2)sc2cc(C(=O)NC(C)C45CC6CC(CC(C6)C4)C5)ccc23)cc1 (stereo unspecified),-,-,.,.,.
O=C(Nc1ccc(C(F)(F)F)cc1)C1CCCN(c2cnccn2)C1 (stereo unspecified),-,-,.,.,.
CC1CCCN(S(=O)(=O)c2ccc(C(=O)Nc3nnc(-c4ccccn4)o3)cc2)C1 (stereo unspecified),-,-,35,-,-
Cc1cc(N/N=C/c2ccc(O)cc2O)nc(-c2ccccc2O)n1,-,-,-,41,?
CN1CCc2c(c3ccccc3n2Cc2ccccc2)C1,-,-,33,-,-
CN1CCN(c2ccccc2NC(=O)COc2ccccc2)CC1,-,-,-,-,-
Cc1ccccc1/C(N)=N/OC(=O)c1cccs1,.,.,.,?,139
CCN(C(=O)Cc1c(C(=O)O)[nH]c2ccccc12)c1ccc(OC)cc1,-,-,53,-,-
COc1ccccc1CN1CC(C(=O)N2CCN(c3ccc(F)cc3)CC2)CC1=O (stereo unspecified),32,-,-,-,-
CSc1ccccc1NC(=O)CSc1n[nH]c(C)c1[N+](=O)[O-],-,-,41,-,-
CC(=O)c1ccc(NC(=O)COC(=O)CCN2C(=O)c3cccc([N+](=O)[O-])c3C2=O)cc1,-,-,-,-,-
O=C(Nc1ccc(N2CCCCC2)cc1)c1cccnc1,-,-,34,-,-
SMILES,D2 PAM-1,D2 ag-1,D2 antagonist,D2 ag-2,D2 PAM-2
CCc1cccc(NC(=O)CC(c2ccc(OC)cc2)N2Cc3ccccc3C2=O)c1 (stereo unspecified),-,-,.,.,.
CCc1ccc(OCC(=O)Nc2cc(-c3ccc(C)cc3)no2)cc1,-,-,.,.,.
O=C(Cn1cnc2c(oc3ccccc32)c1=O)Nc1ccccc1C(F)(F)F,-,-,.,.,.
COc1ccc(-c2cc(C(=O)Nc3c(Cl)cccc3Cl)no2)cc1OC,-,-,.,.,.
Cc1ccccc1CN1CCc2nc(Nc3ccc4c(c3)OCCO4)ncc2C1,.,-,.,.,.
Cc1nn2c3c(cnc2c1-c1ccc(F)cc1)C(=O)CC(c1ccccc1)C3 (stereo unspecified),-,-,.,.,.
COc1cccc(C(=O)NC(=S)Nc2ccc(N3CCCC3)cc2)c1,-,-,57,-,-
